# Sampled rows, rich in hits. Any-hit rate of the full collection: about 4.7%.
# PTK2B oligo ant – Pyk2 (human) oligomerization antagonism | Q293 cells, Pyk2 FERM NanoBiT luminescence; stronger effect = lower value | z-score (the deposit names both 25 µM and 10 µM) | hit rate 0.83% among 99,000 | AID 1347419;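 active = Z-score of -3 or lower, scaled per plate to the spread of control and sample wells; inactive = z-score above -3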;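 also: negative z-score means lost luminescence so less FERM oligomerization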
# sdo1 growth – sdo1-depleted yeast growth rescue; z-score at 10 µM; AID 817; S. cerevisiae sdo1-depleted JHY4D growth rescue, OD600 30 h; stronger effect = higher value; pdr5 snq2 efflux-pump mutant strain; hit rate 0.21% among 140,000;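 active = z-score above 3 at both the 24 hr and the 30 hr optical density reads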;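 also: z-score against mean and SD of all compound wells on the same plate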
# Cav32 inh – blocks human Cav3.2 T-type calcium channel; O95180; Cav3.2-expressing cells, Fluo-4 calcium fluorescence FDSS; stronger effect = lower value; B-score at 10 µM; hit rate 4% among 100,000;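 active = single-dose well whose peak fluorescence ratio is a statistical outlier from its plate by either plate-standardised score or position-corrected B-score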
# hDAT+cocaine – changed human dopamine transporter uptake under cocaine IC80. Q01959. LLC-PK1 hDAT cells, [14C]-dopamine uptake with cocaine IC80; actives deviate in either direction. B-score at 10 µM. hit rate 1.3% among 110,000;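 active = Z score or B-score, a plate-position-corrected score, falls beyond the plate's 99.7% confidence bounds, in either direction; inactive = both scores lie inside the 99.7% bounds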;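 also: scored against the spread of the other compound wells on the same plate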
# Target sequence (Q01959 whole entry, looked up): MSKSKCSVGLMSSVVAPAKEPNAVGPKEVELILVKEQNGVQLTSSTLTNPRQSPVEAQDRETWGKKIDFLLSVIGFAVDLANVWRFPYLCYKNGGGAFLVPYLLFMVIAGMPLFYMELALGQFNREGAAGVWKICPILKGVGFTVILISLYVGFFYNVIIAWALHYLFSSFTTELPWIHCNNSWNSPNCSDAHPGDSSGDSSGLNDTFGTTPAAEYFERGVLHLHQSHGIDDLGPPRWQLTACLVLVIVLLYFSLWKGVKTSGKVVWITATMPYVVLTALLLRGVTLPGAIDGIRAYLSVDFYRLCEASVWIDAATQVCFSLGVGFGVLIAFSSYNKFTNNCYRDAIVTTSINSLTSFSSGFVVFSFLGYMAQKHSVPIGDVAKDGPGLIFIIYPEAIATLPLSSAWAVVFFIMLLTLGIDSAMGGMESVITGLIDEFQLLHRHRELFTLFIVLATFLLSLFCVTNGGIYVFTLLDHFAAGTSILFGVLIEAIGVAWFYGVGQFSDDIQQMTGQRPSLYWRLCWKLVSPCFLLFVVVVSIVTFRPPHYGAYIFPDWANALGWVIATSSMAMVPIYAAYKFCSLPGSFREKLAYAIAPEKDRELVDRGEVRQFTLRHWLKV
# Plk1 PBD FP – inhibitors of human Plk1 polo box domain binding. P53350. Plk1 PBD phosphopeptide binding, fluorescence polarization. inhibition, %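 (tested at about 20 µM)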. hit rate 0.13% among 97,000. AID 693; in the data active = inhibition above about 34%, passing the limit was not always enough
# PLK1 kinase inh – inhibitors of human PLK1 kinase | P53350 | recombinant PLK1 kinase, TR-FRET peptide phosphorylation | inhibition, % at 10 µM | hit rate 0.53% among 97,000 | AID 619;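 active = inhibition of 50% or more in the single-concentration screen; inactive = inhibition below 50%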;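 also: 0% = DMSO max control and 100% = H-89 dihydrochloride min control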
# The depositor's hits bear a star; x = not tested or not shown; ! = a repeat was not active.
SMILES,PTK2B oligo ant,sdo1 growth,Cav32 inh,hDAT+cocaine,Plk1 PBD FP,PLK1 kinase inh
Cc1ccnc(NC(=O)C23CC4CC(CC(C4)C2)C3)c1,-0.57,-0.73,-6.1*,0.43,25,1
NC(=O)c1cccc2c(=O)oc3ccccc3c12,-0.75,-0.54,0.92,-0.49,14,2
COc1ccccc1/C=N/NC(=O)CC(=O)Nc1ccc(Cl)c(Cl)c1,-0.47,-0.74,-5.3*,-0.0084,-2,-11
O=C(Nc1nc2ccccc2n1Cc1ccc(Cl)cc1)c1ccco1,-0.28,-1.8,-0.32,-0.5,x,x
O=C1NC(c2cccs2)Nc2sc3c(c21)CCCC3 (stereo not given),-0.72,0.24,-0.48,2.8*,-13,-5
COc1ccc(CC(=O)NNC(=S)Nc2ccc(Br)cc2)cc1,0.6,0.35,-2.1,-0.62,-24,-3
OC12CCCCC1C(c1ccc3c(c1)OCO3)N(Cc1cccc(F)c1)CC2 (stereo not given),0.96,-1.2,-2.4,-0.024,2,-10
Cc1ccc(CSc2nc3ccccc3c(=O)n2Cc2ccco2)cc1,-0.65,-0.87,-4.6*,0.56,-2,-17
O=C(Nc1ccc2c(c1)CCC2)c1cccc(S(=O)(=O)N2CCN(c3ccccc3)CC2)c1,0.27,-0.01,-5.7*,-0.55,3,-14
COc1ccc(-n2c(SCC(=O)Nc3ccccc3)nnc2-c2ccoc2C)cc1,-1.2,-1.3,-1.1,0.56,20,-6
CCC(NC(=O)NCc1ccc2c(c1)OCO2)(C(F)(F)F)C(F)(F)F,-1.1,0.33,0.48,-3.4*,-5,-11
CCc1c(C#N)c(SCCC(=O)Nc2ccc(OC)cc2)nc2c1C(=O)CC(C)(C)C2,-3.1*,-0.26,-1.1,0.08,-12,-11
Cc1ccc(S(=O)(=O)C2(C(=O)N3CCN(C4CCCCC4)CC3)CC2)cc1,0.11,-0.15,-5.2*,-0.92,16,-16
Cc1onc(-c2ccccc2)c1C(=O)Nc1nnc(-c2ccncc2)s1,-3.2*,1.1,-1.5,-0.37,20,0
CCOC(=O)Cc1csc(NC(=O)CSc2cc(Cl)ccc2Cl)n1,x,-0.45,x,x,x,x
Cc1cccnc1Nc1nc(-c2ccccn2)cs1,-0.94,-2.7,-1.2,-0.73,3,1
Cc1ccc(-c2nc(NCc3cccnc3)c3ccccc3n2)cc1,x,-1.5,x,x,x,x
O=C(O)c1cc(Cl)c(Cl)cc1C(=O)Nc1cccc2cccnc12,x,0.81,x,x,x,x
COc1ccc(N2CCN(C(=O)CC(NC(N)=O)c3cccc(Oc4ccccc4)c3)CC2)cc1 (stereo not given),-0.25,-0.26,-5.5*,0.085,-11,2
COc1ccccc1OCCCCCc1c(C)n[nH]c1C,-0.18,0.67,-1.1,1.2,-12,-9
O=C(NNC(=O)c1ccc([N+](=O)[O-])cc1Cl)c1ccncc1,x,0.47,x,x,x,x
Cc1sc2nc(SCC(=O)NCc3cccs3)[nH]c(=O)c2c1C,0.9,0.03,-1.7,-0.69,25,52*
Cc1ccc2cc3c(N)[nH]nc3nc2c1,x,1.9,x,x,x,x
Cc1nn(Cc2ccccc2)c(Cl)c1C(=O)OCc1nnc(-c2ccc(Cl)cc2)o1,0.82,-0.31,-7.3*,2.6*,18,3
Cc1ccc(N(Cc2ccc([N+](=O)[O-])cc2)C(=O)c2ccco2)cc1C,x,-1.3,x,x,x,x
SMILES,PTK2B oligo ant,sdo1 growth,Cav32 inh,hDAT+cocaine,Plk1 PBD FP,PLK1 kinase inh
Cc1ccccc1Nc1nc(Nc2ccccc2C)nc(SC2=NCCS2)n1,-1.8,-0.69,-4.6*,0.5,25,-2
COC(=O)C(NC(=O)c1ccc(F)cc1)(Nc1ncc(S(=O)(=O)c2ccc([N+](=O)[O-])cc2)s1)C(F)(F)F (stereo not given),-1.1,-0.69,-8.2*,-0.54,-14,-12
CCOC(=O)c1sc(C)c2c1NC(c1ccc(N(C)C)cc1)NC2=O (stereo not given),-0.65,-1.3,-3.6*,0.059,-16,-8
Cc1ccc2[nH]c(=O)c(CN(Cc3ccc4c(c3)OCO4)Cc3nnnn3Cc3ccco3)cc2c1,0.3,0.02,-5.8*,1.5,-14,-3
O=C(CN1CCN(S(=O)(=O)c2cc(Cl)ccc2Cl)CC1)Nc1ccc2c(c1)OCCO2,-1.2,-0.68,x,1.8*!,x,x
Cc1ccc(NC(=O)CN(C)S(=O)(=O)c2cccc3nsnc23)cc1Cl,0.71,-0.81,-7.2*,0.0065,-15,30
Cc1cc(C(=O)CN2C(=O)NC(C)(c3ccccc3)C2=O)c(C)n1CC1CCCO1 (stereo not given),x,1.1,x,x,x,x
O=C(Nc1ccc2c(c1)OCO2)C(c1ccc(Cl)cc1)N1CCC2(CC1)OCCO2 (stereo not given),-1.3,-1.1,-6.7*,-0.051,-21,-10
Cc1ncc(S(=O)(=O)c2ccc(Cl)cc2)c(-c2ccccc2)n1,-1.1,-0.08,-2.3,0.00061,-10,-10
CC(C)(C)n1nnnc1CN1CCN(C(c2ccccc2)c2ccccc2)CC1,-1.1,-1.8,-5.4*,1.7,-13,-11
C[C@H]1O[C@@H](O[C@H]2[C@@H](O)C[C@H](O[C@H]3[C@@H](O)C[C@H](O[C@H]4CC[C@@]5(C)[C@H](CC[C@@H]6[C@@H]5C[C@@H](O)[C@]5(C)[C@@H](C7=CC(=O)OC7)CC[C@]65O)C4)O[C@@H]3C)O[C@@H]2C)C[C@H](O)[C@@H]1O,x,1.2,-0.17,-6.2*,x,x
COc1ccc(COc2cc(-c3cccc(OC)c3)nc3ccc(NC(=O)c4cccnc4)cc23)cc1,x,-0.09,-0.18,2.7*,x,x
CCCCCn1nc(-c2ccccc2)c2nc3ccccc3nc21,0.46,-0.94,-7.3*,0.22,-20,-19
COc1cc2c(cc1OC)C1(Nc3c-2c(-c2ccccc2)nn3-c2ccccc2)C(=O)Nc2ccccc21 (stereo not given),-3.2*,-0.6,-1.4,0.95,-14,-11
CS(=O)(=O)Oc1ccc(/C=N/NC(=O)c2ccncc2)cc1,x,-0.03,x,x,x,x
O=C(NCCSCc1c(F)cccc1Cl)c1ccc(CN2CCOCC2)cc1,0.41,-1.4,x,x,x,x
N=c1c2c(ncn1CCN1CCOCC1)Oc1ccc3ccccc3c1C2c1ccccc1 (stereo not given),-1.9,-0.93,-1.1,0.035,-25,0
O=C1C(Nc2cccc(O)c2)=C(N2CCCCC2)C(=O)c2ccccc21,-0.39,-1.4,-0.85,-2.7*,-14,-8
COc1cc(CNC2CCCCC2OC)cc(OC)c1OC (stereo not given),x,0.09,x,x,x,x
CCOc1cc(C(=O)NCc2nnc(SCC(=O)OC)n2C)cc(OCC)c1OCC,0.08,-0.2,x,x,x,x
COc1ccc(/C=C2\SC(N3CCc4ccccc4C3)=NC2=O)cc1OC,x,-1.4,x,x,x,x
Cc1ccc(-c2cc3cccc[n+]3cc2-c2ccc(C)cc2)cc1,-1.3,0.01,x,x,x,x
C=CCCCN(Cc1ccccc1)S(=O)(=O)c1ccccc1Br,x,x,-3.7*,0.087,x,x
O=C(N/N=C/c1ccccn1)c1ccc(Br)cc1,x,-0.34,x,x,x,x
O=C(CSc1n[nH]c(=O)[nH]c1=O)N/N=C/c1ccccc1,x,0.98,x,x,x,x

# Source: PubChem
